# “And” between values parts separate entries of the source, which are not always exact repeats. Identical values can stand only once. Inconclusive results are not listed. Where a call stands in place of a potency, no number is given. The source holds several records for some structures; these can differ, active in one and inactive in another. The source made the active and inactive calls. The call rests on the fitted dose curve; in most records, active means well fitted curve in the direction sought with a large enough effect; inconclusive means small, poorly fitted or top-dose-only effect, or another doubt; inactive means no such curve, though single readings can be large; an effect the other way counts as inactive or inconclusive.
# Legend:
# MCC-13 = test: qHTS assay to identify novel small-molecules to repurpose for Merkel cell carcinoma treatment (AID 1296009); conditions: MCC and control cell lines, CellTiter-Glo viability, 72 h; series mostly up to 46 µM; further: nearly all actives have a fitted effect of over 60% in size
# Outline: (§1)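 Cell viability, measured as CellTiter-Glo luminescence, was normalized between DMSO and no-cell wells. The cells had been exposed to 8- or 11-point compound dilutions for 72 hr at 37 degree celsius.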
# MCC-26 = test: as above; conditions: MCC and control cell lines, CellTiter-Glo viability, 72 h; series mostly up to 46 µM
# Outline: as §1
# MKL-1 = test: as above; conditions: MCC and control cell lines, CellTiter-Glo viability, 72 h; series mostly up to 46 µM
# Outline: as §1
# UISO = test: as above; conditions: MCC and control cell lines, CellTiter-Glo viability, 72 h; series mostly up to 46 µM
# Outline: as §1
# WaGa = test: as above; conditions: MCC and control cell lines, CellTiter-Glo viability, 72 h; series mostly up to 46 µM
# Outline: as §1
# C33A = test: Primary qHTS to identify gynecologic anti-cancer compounds using libraries of approved drugs and bioactive compounds (AID 1345084); conditions: Gynecologic cancer cell panel viability, ATPlite luminescence, 48 h; series mostly up to 57.5 µM; further: nearly all actives have a fitted effect of over 55% in size
# Outline: (§2)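 Cells, 1,000 per well, plated 16 h, then exposed 48 h at 37 C to compounds. Viability by ATPlite luminescence after 15 min at room temperature.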
# CASKI = test: as above; conditions: Gynecologic cancer cell panel viability, ATPlite luminescence, 48 h; series mostly up to 57.5 µM
# Outline: as §2
# Es-2 = test: as above; conditions: Gynecologic cancer cell panel viability, ATPlite luminescence, 48 h; series mostly up to 57.5 µM
# Outline: as §2
# HeLa = test: as above; conditions: Gynecologic cancer cell panel viability, ATPlite luminescence, 48 h; series mostly up to 57.5 µM
# Outline: as §2
# JEG-3 = test: as above; conditions: Gynecologic cancer cell panel viability, ATPlite luminescence, 48 h; series mostly up to 57.5 µM
# Outline: as §2
# OV90 = test: as above; conditions: Gynecologic cancer cell panel viability, ATPlite luminescence, 48 h; series mostly up to 57.5 µM
# Outline: as §2
# PA-1 = test: as above; conditions: Gynecologic cancer cell panel viability, ATPlite luminescence, 48 h; series mostly up to 57.5 µM
# Outline: as §2
# MKL-2 = test: qHTS assay to identify novel small-molecules to repurpose for Merkel cell carcinoma treatment (AID 1296009); conditions: MCC and control cell lines, CellTiter-Glo viability, 72 h; series mostly up to 46 µM; further: nearly all actives have a fitted effect of over 60% in size
# Outline: as §1
# Hek293T [1] = test: Primary qHTS to identify gynecologic anti-cancer compounds using libraries of approved drugs and bioactive compounds (AID 1345084); conditions: Gynecologic cancer cell panel viability, ATPlite luminescence, 48 h, control line for the selectivity index; series mostly up to 57.5 µM; further: nearly all actives have a fitted effect of over 55% in size
# Outline: as §2
# SKOV3 = test: as above; conditions: Gynecologic cancer cell panel viability, ATPlite luminescence, 48 h; series mostly up to 57.5 µM
# Outline: as §2
# CAOV3 = test: as above; conditions: Gynecologic cancer cell panel viability, ATPlite luminescence, 48 h; series mostly up to 57.5 µM
# Outline: as §2
# NIH3T3 [2] = test: Cytotoxic Profiling of Annotated Libraries Using Quantitative High-Throughput Screening (AID 1296008); conditions: Five cell lines viability, CellTiter-Glo ATP luminescence, 48-72 h; max response: stronger effect = lower value; further: nearly all actives have a fitted effect of over 60% in size
# Outline: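 Cytotoxicity was measured as CellTiter-Glo ATP luminescence, read after 10 min at room temperature. Compound treatment of the cells lasted 48 or 72 hr at 37 degrees Celsius in a qHTS format.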
# HACAT = test: qHTS assay to identify novel small-molecules to repurpose for Merkel cell carcinoma treatment (AID 1296009); conditions: MCC and control cell lines, CellTiter-Glo viability, 72 h; at 44.8 µM (top of the series) unless noted; further: nearly all actives have a fitted effect of over 60% in size
# Outline: as §1
# NIH3T3 [3] = test: as above; conditions: MCC and control cell lines, CellTiter-Glo viability, 72 h; at 44.8 µM (top of the series) unless noted
# Outline: as §1
# HEK293T [4] = test: as above; conditions: MCC and control cell lines, CellTiter-Glo viability, 72 h; at 44.8 µM (top of the series) unless noted
# Outline: as §1
# Potency means the concentration at half of the fitted maximal effect.
compound,measurement,setting,value
CC(CC1c2ccccc2CCc2ccccc21)CN(C)C (stereo unspecified),Potency,MCC-13,inactive
same,Potency,MCC-26,inactive
same,Potency,MKL-1,inactive
same,Potency,UISO,inactive
same,Potency,WaGa,inactive
same,Potency,C33A,inactive
same,Potency,CASKI,inactive
same,Potency,Es-2,inactive
same,Potency,HeLa,inactive
same,Potency,JEG-3,inactive
same,Potency,OV90,17.8 µM (active)
same,Potency,PA-1,inactive
Cc1cc(C(C)(C)C)c(O)c(C(C)(C)C)c1,Potency,MCC-13,inactive
same,Potency,MCC-26,inactive
same,Potency,MKL-1,inactive
same,Potency,MKL-2,inactive
same,Potency,UISO,inactive
same,Potency,WaGa,inactive
same,Potency,C33A,inactive
same,Potency,CASKI,inactive
same,Potency,Es-2,inactive
same,Potency,HeLa,inactive
same,Potency,Hek293T [1],inactive
same,Potency,JEG-3,inactive
same,Potency,OV90,inactive
same,Potency,PA-1,inactive
same,Potency,SKOV3,inactive
CCCCNc1ccc(C(=O)OCCN(CC)CC)cc1,Potency,MCC-13,inactive
same,Potency,MCC-26,inactive
same,Potency,MKL-1,inactive
same,Potency,MKL-2,inactive
same,Potency,UISO,inactive
same,Potency,WaGa,inactive
same,Potency,C33A,inactive
same,Potency,CAOV3,inactive
same,Potency,Es-2,inactive
same,Potency,HeLa,inactive
same,Potency,Hek293T [1],inactive
same,Potency,JEG-3,inactive
same,Potency,OV90,inactive
same,Potency,PA-1,inactive
O=C(O)Cc1ccc(OCCNC[C@H](O)c2ccccc2)cc1,max response,NIH3T3 [2],0.971% (inactive)
same,Potency,MCC-13,inactive
same,Potency,C33A,inactive
same,Potency,CAOV3,inactive
same,Potency,CASKI,inactive
same,Potency,Es-2,inactive
same,Potency,HeLa,inactive
same,Potency,Hek293T [1],inactive
same,Potency,JEG-3,inactive
same,Potency,OV90,inactive
same,Potency,PA-1,inactive
same,Potency,SKOV3,inactive
Nc1cccc2c(N)cccc12,outcome,HACAT,inactive [at 92 µM]
same,Potency,MCC-13,38.6 µM (active)
same,Potency,MKL-1,6.11 µM (active)
same,Potency,MKL-2,1.93 µM (active)
same,Potency,UISO,10.9 µM (active)
same,Potency,WaGa,19.3 µM (active)
same,Potency,Es-2,inactive
same,Potency,HeLa,inactive
same,Potency,Hek293T [1],inactive
same,Potency,OV90,20 µM (active)
CCC1(c2cnc[nH]2)Cc2ccccc2C1,Potency,MCC-13,inactive
same,Potency,MCC-26,inactive
same,Potency,MKL-1,inactive
same,Potency,MKL-2,inactive
same,outcome,NIH3T3 [3],inactive
same,Potency,UISO,inactive
same,Potency,WaGa,inactive
same,Potency,C33A,inactive
same,Potency,CASKI,inactive
same,Potency,Es-2,inactive
same,Potency,HeLa,inactive
same,Potency,Hek293T [1],inactive
same,Potency,JEG-3,inactive
same,Potency,OV90,inactive
same,Potency,PA-1,inactive
same,Potency,SKOV3,inactive
CC[C@@H]([C@H](C)O)n1ncn(-c2ccc(N3CCN(c4ccc(OC[C@@H]5CO[C@@](Cn6cncn6)(c6ccc(F)cc6F)C5)cc4)CC3)cc2)c1=O,Potency,MCC-13,inactive
same,Potency,MCC-26,inactive
same,Potency,MKL-1,inactive
same,Potency,MKL-2,inactive
same,Potency,UISO,inactive
same,Potency,WaGa,inactive
same,Potency,C33A,11.2 µM (active)
same,Potency,CAOV3,inactive
same,Potency,HeLa,inactive
same,Potency,JEG-3,inactive
same,Potency,OV90,15.8 µM (active)
same,Potency,SKOV3,15.8 µM (active)
CCC1=C[C@@H]2CN(C1)Cc1c([nH]c3ccccc13)[C@@](C(=O)OC)(c1cc3c(cc1OC)N(C)[C@H]1[C@@](O)(C(=O)OC)[C@H](OC(C)=O)[C@]4(CC)C=CCN5CC[C@]31[C@@H]54)C2,outcome,HACAT,inactive
same,Potency,MKL-2,0.0188 µM (active)
same,Potency,UISO,0.0119 µM (active)
same,Potency,CAOV3,10 µM (active)
Nc1ncnc2nc[nH]c12,outcome,HACAT,inactive
same,Potency,MCC-13,inactive
same,Potency,MCC-26,inactive
same,Potency,MKL-1,inactive
same,Potency,MKL-2,inactive
same,Potency,UISO,inactive
same,Potency,WaGa,inactive
same,Potency,C33A,inactive
same,Potency,CASKI,inactive
same,Potency,Es-2,inactive
same,Potency,HeLa,inactive
same,Potency,Hek293T [1],inactive
same,Potency,JEG-3,inactive
same,Potency,OV90,inactive
same,Potency,PA-1,inactive
CN1CCCN=C1/C=C/c1cccs1,outcome,HACAT,inactive
same,outcome,HEK293T [4],inactive
same,Potency,MCC-13,inactive
same,Potency,MCC-26,inactive
same,Potency,MKL-1,inactive
same,Potency,MKL-2,inactive
same,Potency,UISO,inactive
same,Potency,WaGa,inactive
same,Potency,C33A,inactive
same,Potency,CAOV3,inactive
same,Potency,CASKI,inactive
same,Potency,Es-2,inactive
same,Potency,HeLa,inactive
same,Potency,Hek293T [1],inactive
same,Potency,JEG-3,inactive
same,Potency,OV90,inactive
same,Potency,PA-1,inactive
same,Potency,SKOV3,inactive
CCCCCCCCCCCCCC[N+](C)(C)C,Potency,NIH3T3 [2],23.7 µM (active)
same,Potency,MCC-26,16.8 µM (active)
same,Potency,MKL-1,1.19 µM (active)
same,Potency,MKL-2,1.19 µM (active)
same,Potency,UISO,2.37 µM (active)
same,Potency,WaGa,1.33 µM (active)
same,Potency,CASKI,3.16 µM (active)
same,Potency,Es-2,14.1 µM (active)
same,Potency,PA-1,11.2 µM (active)
CC(C)=CCC/C(C)=C/CC/C(C)=C/C(=O)OCC(=O)[C@@]1(O)CC[C@H]2[C@@H]3CCC4=CC(=O)C=C[C@]4(C)[C@H]3[C@@H](O)C[C@@]21C,Potency,MCC-13,inactive
same,Potency,MCC-26,inactive
same,Potency,MKL-1,inactive
same,Potency,MKL-2,inactive
same,Potency,UISO,inactive
same,Potency,WaGa,inactive
same,Potency,C33A,inactive
same,Potency,CAOV3,inactive
same,Potency,CASKI,inactive
same,Potency,HeLa,inactive
same,Potency,Hek293T [1],35.5 µM (active)
same,Potency,JEG-3,inactive
same,Potency,OV90,inactive
O=S(=O)(O)c1ccc2nc(-c3ccccc3)[nH]c2c1,Potency,MCC-13,inactive
same,Potency,MCC-26,inactive
same,Potency,MKL-1,inactive
same,Potency,MKL-2,inactive
same,Potency,UISO,inactive
same,Potency,CAOV3,inactive
same,Potency,CASKI,inactive
same,Potency,Es-2,inactive
same,Potency,HeLa,inactive
same,Potency,Hek293T [1],inactive
same,Potency,JEG-3,inactive
same,Potency,OV90,inactive
same,Potency,PA-1,inactive
same,Potency,SKOV3,inactive
OC1(c2ccc(Cl)c(C(F)(F)F)c2)CCN(CCCC(c2ccc(F)cc2)c2ccc(F)cc2)CC1,Potency,MCC-13,18.8 µM (active)
same,Potency,MKL-1,7.5 µM (active)
same,Potency,MKL-2,5.31 µM (active)
same,Potency,UISO,10.6 µM (active)
same,Potency,WaGa,15 µM (active)
same,Potency,Es-2,25.1 µM (active) and inactive
same,Potency,HeLa,25.1 µM (active) and inactive
same,Potency,OV90,25.1 µM (active) and 31.6 µM (active)
same,Potency,PA-1,inactive
same,Potency,SKOV3,25.1 µM (active)
Nc1ccc2cc3ccc(N)cc3nc2c1,Potency,MCC-13,13.3 µM (active)
same,Potency,MKL-1,4.22 µM (active)
same,Potency,UISO,8.41 µM (active)
same,Potency,WaGa,2.66 µM (active)
same,Potency,C33A,28.2 µM (active)
same,Potency,CAOV3,8.91 µM (active)
same,Potency,CASKI,11.2 µM (active)
same,Potency,Es-2,8.91 µM (active)
same,Potency,HeLa,17.8 µM (active)
same,Potency,Hek293T [1],6.31 µM (active)
same,Potency,OV90,28.2 µM (active)
same,Potency,PA-1,7.94 µM (active)

# Reference: PubChem BioAssay (NCATS)
